Data taken from PubChem BioAssay (EPA / NIEHS).
Records with an inconclusive call do not appear. Activity calls are given as the source filed them. How the source made its calls, unless noted: active means hit-call score of the fitted dose curve at least 0.9, where 1 is the maximum; inactive means score below 0.9.

How the values were obtained:
[1] = ATG_PXRE_CIS: Attagene CIS-FACTORIAL HepG2 Assay for human Pregnane X Receptor Element (PXRE) (AID 2282957); conditions: HepG2 Attagene CIS-FACTORIAL PXRE reporter, mRNA; actives raise or lower the signal
Summary of the method: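 Reporter transcripts under endogenous PXR-responsive cis-regulation quantified from total RNA of transfected HepG2 cells 24 h post-dosing, via RT-PCR with fluorescent primer extension and capillary electrophoresis. Gain or loss of signal fitted against DMSO baseline.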

[2] = target: Transcription factor Sp1 (Homo sapiens) (UniProt P08047); test: ATG_Sp1_CIS: Attagene CIS-FACTORIAL HepG2 Assay for human Specificity Protein 1 (Sp1) (AID 2282961); conditions: HepG2 Sp1 cis-reporter transcription, actives raise or lower the signal
Summary of the method: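 HepG2 cells transiently transfected with multiple reporter transcription units driven by cis-regulatory elements; Sp1-responsive reporter mRNA measured 24 h after dosing by RT-PCR and capillary electrophoresis fluorescence, fitted bidirectionally against DMSO baseline.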

[3] = ATG_SREBP_CIS: Attagene CIS-FACTORIAL HepG2 Assay for human Sterol Regulatory Element Binding (SREBP) (AID 2282962); conditions: HepG2 Attagene cis-factorial SREBP reporter, mRNA; actives raise or lower the signal
Summary of the method: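 Endogenous SREBP activity read as cis-element-driven reporter transcript in transiently transfected HepG2, 24 h post-dosing; quantified via RT-PCR plus capillary electrophoresis of fluorescent fragments. Gain or loss of signal fitted relative to DMSO baseline.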

[4] = target: Signal transducer and activator of transcription 3 (Homo sapiens) (UniProt P40763); test: ATG_STAT3_CIS: Attagene CIS-FACTORIAL HepG2 Assay for human Signal Transducer and Activator of Transcription 3 (STAT3) (AID 2282963); conditions: HepG2, Attagene cis-factorial STAT3 reporter transcription; actives raise or lower the signal
Summary of the method: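 Uses human liver HepG2 transiently carrying cis-regulated reporter transcription units. Following 24 h dosing, reporter mRNA induction was detected by RT-PCR and capillary electrophoresis, analysed bidirectionally versus DMSO.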

[5] = ATG_TA_CIS: Attagene CIS-FACTORIAL HepG2 Assay for human TA Basal Promoter (AID 2282964); conditions: HepG2 Attagene CIS-factorial TA basal promoter reporter; actives raise or lower the signal
Summary of the method: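 Read-out: fluorescent reporter-transcript fragments resolved by capillary electrophoresis after RT-PCR and HpaI digestion. Source: HepG2 cells carrying transiently transfected multi-reporter cis constructs, treated 24 h. Endpoint fitted bidirectionally relative to DMSO.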

[6] = ATG_TCF_b_cat_CIS: Attagene CIS-FACTORIAL HepG2 Assay for human T-Cell-Factor with beta-catenin (TCF/b-cat) (AID 2282965); conditions: HepG2 TCF/beta-catenin cis-reporter transcription, actives raise or lower the signal
Summary of the method: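 HepG2 cells transiently transfected with multiple cis-promoter-regulated reporter transcription units, so endogenous transcription factor activity is measured. Reporter mRNA read 24 hours after dosing by RT-PCR, fluorescent labelling and capillary electrophoresis; bidirectional fitting against DMSO.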

[7] = ATG_TAL_CIS: Attagene CIS-FACTORIAL HepG2 Assay for human TAL Basal Promoter (AID 2282966); conditions: HepG2 Attagene cis-factorial TAL promoter reporter; actives raise or lower the signal;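 further: background control endpoint measuring basal TAL promoter reporter mRNA not a specific factor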
Summary of the method: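 Background-control endpoint: basal TAL promoter reporter transcripts in transiently transfected HepG2, measured 24 h after dosing. Read-out by RT-PCR with fluorescent primer extension and capillary electrophoresis; gain or loss of signal fitted relative to DMSO.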

[8] = ATG_TGFb_CIS: Attagene CIS-FACTORIAL HepG2 Assay for human Transforming Growth Factor (TGF) (AID 2282967); conditions: HepG2 Attagene CIS TGFb reporter, mRNA transcription; actives raise or lower the signal
Summary of the method: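 Transient MRTU transfection of HepG2 (FuGene 6). Dose 24 h. TriZol RNA, oligo(dT) RT, PCR, 6-FAM primer extension, HpaI cut, CE. Bidirectional fit, DMSO = baseline.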

[9] = ATG_VDRE_CIS: Attagene CIS-FACTORIAL HepG2 Assay for human Vitamin D Receptor Element (VDRE) (AID 2282968); conditions: HepG2 VDRE cis-reporter transcription, actives raise or lower the signal
Summary of the method: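 Transfected HepG2 reporter cells, chemical treatment 24 h. RNA isolated, cDNA amplified with reporter-specific primers, products analysed by capillary electrophoresis. Endpoint fitted in both directions versus DMSO.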

[10] = target: Steroid hormone receptor ERR1 (Homo sapiens) (UniProt P11474); test: ATG_ERRa_TRANS: Attagene TRANS-FACTORIAL HepG2 Assay for human Estrogen-Related Receptor alpha (ERRa) (AID 2282971; active means hit-call score of the fitted dose curve at least 0.9, where 1 is the maximum); conditions: HepG2 Attagene TRANS reporter, ERRa transactivation
Summary of the method: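 Reporter transcripts from ERRa-Gal4 chimera activity measured in transiently transfected human HepG2 cells 24 hours after dosing, using RT-PCR with 6-FAM primer extension, HpaI digestion and capillary electrophoresis; DMSO is baseline.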

[11] = target: X-box-binding protein 1 (Homo sapiens) (UniProt P17861); test: ATG_Xbp1_CIS: Attagene CIS-FACTORIAL HepG2 Assay for human X-box Binding Protein 1 (XBP1) (AID 2282972); conditions: HepG2 XBP1 cis-element reporter, Attagene multiplex; actives raise or lower the signal
Summary of the method: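 Reporter transcripts were quantified by RT-PCR with fluorescent primer extension and capillary electrophoresis after 24 h chemical exposure. Cells: transiently transfected HepG2 carrying cis-regulated reporter constructs; data fitted bidirectionally relative to DMSO.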

[12] = ATG_GAL4_TRANS: Attagene TRANS-FACTORIAL HepG2 Assay for GAL4 (Internal Marker) (AID 2282976; active means hit-call score of the fitted dose curve at least 0.9, where 1 is the maximum); conditions: HepG2 Attagene TRANS GAL4 internal marker reporter
Summary of the method: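 In transfected human HepG2 liver cells dosed 24 h, GAL4 reporter mRNA serves as a baseline marker. Detection by RT-PCR with fluorescent capillary electrophoresis, activity fitted upward relative to DMSO.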

[13] = target: Paired box protein Pax-6 (Homo sapiens) (UniProt P26367); test: ATG_Pax6_CIS: Attagene CIS-FACTORIAL HepG2 Assay for human Paired Box 6 (PAX6) (AID 2282956); conditions: HepG2 CIS-FACTORIAL PAX6 reporter transcription, RNA readout; actives raise or lower the signal
Summary of the method: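 Read-out is reporter transcript level, measured by RT-PCR with fluorescent primer extension and capillary electrophoresis after 24 h dosing of transfected HepG2 cells. Activity in either direction fitted relative to DMSO control.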

[14] = ATG_PPRE_CIS: Attagene CIS-FACTORIAL HepG2 Assay for human Peroxisome Proliferator-activated Response Element (PPRE) (AID 2282958); conditions: HepG2 PPRE cis-element reporter, Attagene transcription factor profiling; actives raise or lower the signal
Summary of the method: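 HepG2 cells transiently transfected with multiplexed cis-element reporter units measure endogenous transcription factor activity. After 24 h compound exposure, reporter mRNA is quantified by RT-PCR, 6-FAM labeling, HpaI digestion and capillary electrophoresis; bidirectional fits are made against DMSO baseline.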

[15] = ATG_RORE_CIS: Attagene CIS-FACTORIAL HepG2 Assay for human RAR-related Orphan Receptor Element (RORE) (AID 2282959); conditions: HepG2 Attagene cis-factorial RORE reporter, mRNA; actives raise or lower the signal
Summary of the method: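 HepG2 cells transiently transfected with multiple cis-element reporter transcription units, exposed to chemical for 24 h. Reporter mRNA quantified by RT-PCR, 6-FAM primer-extension labeling, HpaI digestion and capillary electrophoresis; bidirectional fit versus DMSO baseline.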

[16] = ATG_Sox_CIS: Attagene CIS-FACTORIAL HepG2 Assay for human SRY-box transcription factor (SOX) (AID 2282960); conditions: HepG2 Attagene cis-factorial SOX reporter, mRNA; actives raise or lower the signal
Summary of the method: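 HepG2 cells transiently transfected with cis-element-driven multiple reporter transcription units, dosed 24 h; reporter mRNA measured by RT-PCR, FAM labelling, HpaI digestion and capillary electrophoresis. Bidirectional fit versus DMSO baseline.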

[17] = target: Estrogen receptor (Homo sapiens) (UniProt P03372); test: ATG_ERa_TRANS: Attagene TRANS-FACTORIAL HepG2 Assay for human Estrogen Receptor alpha (ERa) (AID 2282970; active means hit-call score of the fitted dose curve at least 0.9, where 1 is the maximum); conditions: HepG2 Attagene TRANS ERa GAL4 reporter, mRNA
Summary of the method: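 Reporter transcripts were measured 24 h after dosing by RT-PCR with fluorescent primer extension and capillary electrophoresis. The system is transiently transfected HepG2 expressing exogenous NR-Gal4 chimeras driving GAL4-UAS reporters; DMSO is the baseline.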

[18] = ATG_PBREM_CIS: Attagene CIS-FACTORIAL HepG2 Assay for human Phenobarbital-responsive Enhancer Module (PBREM) (AID 2282955); conditions: HepG2 PBREM cis-reporter, Attagene multiplexed transcription; actives raise or lower the signal
Summary of the method: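 HepG2 cells transiently transfected with multiple cis-regulated reporter transcription units; endogenous factor activity at the PBREM element measured as reporter mRNA 24 h after dosing, via RT-PCR and capillary electrophoresis of fluorescent fragments; bidirectional fitting versus DMSO.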

[19] = target: Nuclear receptor subfamily 1 group I member 3 (Homo sapiens) (UniProt Q14994); test: ATG_CAR_TRANS: Attagene TRANS-FACTORIAL HepG2 Assay for human Constitutive Androstane Receptor (CAR) (AID 2282969; active means hit-call score of the fitted dose curve at least 0.9, where 1 is the maximum;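 further: activators raise reporter mRNA above DMSO so AC50 marks induction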); conditions: HepG2 Attagene TRANS-FACTORIAL CAR reporter
Summary of the method: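 Steps: transient transfection of HepG2 with multiple GAL4-UAS reporter units; 24 h compound incubation; RNA isolation, RT-PCR, 6-FAM primer extension, HpaI digest; capillary electrophoresis. Gain-of-signal relative to DMSO negative control.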

[20] = ATG_M_19_TRANS: Attagene TRANS-FACTORIAL HepG2 Assay for M19 Transcription Factor (Internal Marker) (AID 2282974; active means hit-call score of the fitted dose curve at least 0.9, where 1 is the maximum); conditions: HepG2 Attagene TRANS-FACTORIAL M19 internal marker reporter
Summary of the method: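 HepG2 cells transiently transfected with multiple GAL4-UAS reporter transcription units were exposed to chemicals for 24 h. Reporter mRNA was read by RT-PCR, 6-FAM primer extension, HpaI digestion and capillary electrophoresis; gain of signal fitted relative to DMSO.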

Measured: AC50

X-box-binding protein 1 (Homo sapiens), sequence (P17861 whole entry, looked up): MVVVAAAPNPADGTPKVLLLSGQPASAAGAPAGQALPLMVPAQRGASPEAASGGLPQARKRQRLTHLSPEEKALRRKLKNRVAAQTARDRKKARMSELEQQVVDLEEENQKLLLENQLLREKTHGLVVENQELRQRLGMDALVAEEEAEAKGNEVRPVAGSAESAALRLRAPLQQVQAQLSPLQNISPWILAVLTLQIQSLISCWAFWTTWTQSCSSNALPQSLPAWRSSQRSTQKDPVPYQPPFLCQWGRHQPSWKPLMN
Estrogen receptor (Homo sapiens), sequence (P03372 whole entry, looked up, the tested form may be a part): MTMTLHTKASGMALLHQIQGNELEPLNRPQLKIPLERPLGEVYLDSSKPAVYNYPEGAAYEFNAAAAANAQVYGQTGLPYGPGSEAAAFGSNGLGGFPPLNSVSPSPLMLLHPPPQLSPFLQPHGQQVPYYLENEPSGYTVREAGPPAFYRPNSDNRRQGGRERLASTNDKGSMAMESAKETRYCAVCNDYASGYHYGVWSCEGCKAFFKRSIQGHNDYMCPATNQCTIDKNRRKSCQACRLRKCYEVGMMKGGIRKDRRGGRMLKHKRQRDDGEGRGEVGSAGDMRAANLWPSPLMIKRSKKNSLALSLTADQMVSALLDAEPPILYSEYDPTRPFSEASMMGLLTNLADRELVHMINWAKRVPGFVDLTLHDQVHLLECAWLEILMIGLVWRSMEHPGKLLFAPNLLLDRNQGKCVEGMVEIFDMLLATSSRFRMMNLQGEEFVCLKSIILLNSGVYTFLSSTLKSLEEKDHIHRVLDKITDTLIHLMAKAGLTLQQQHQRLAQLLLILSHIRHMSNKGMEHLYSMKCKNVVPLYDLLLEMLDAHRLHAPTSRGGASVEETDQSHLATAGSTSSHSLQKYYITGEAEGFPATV
Nuclear receptor subfamily 1 group I member 3 (Homo sapiens), sequence (Q14994 whole entry, looked up, the tested form may be a part): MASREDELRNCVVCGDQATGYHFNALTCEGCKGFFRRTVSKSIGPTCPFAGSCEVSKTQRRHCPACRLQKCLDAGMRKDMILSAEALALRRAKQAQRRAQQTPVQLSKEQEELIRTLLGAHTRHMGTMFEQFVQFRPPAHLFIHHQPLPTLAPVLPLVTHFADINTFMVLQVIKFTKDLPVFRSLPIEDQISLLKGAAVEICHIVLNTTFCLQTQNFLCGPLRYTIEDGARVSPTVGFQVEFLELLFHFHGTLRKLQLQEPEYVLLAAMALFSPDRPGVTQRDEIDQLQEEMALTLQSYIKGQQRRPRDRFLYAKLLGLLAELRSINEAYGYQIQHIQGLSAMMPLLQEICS
Steroid hormone receptor ERR1 (Homo sapiens), sequence (P11474 whole entry, looked up, the tested form may be a part): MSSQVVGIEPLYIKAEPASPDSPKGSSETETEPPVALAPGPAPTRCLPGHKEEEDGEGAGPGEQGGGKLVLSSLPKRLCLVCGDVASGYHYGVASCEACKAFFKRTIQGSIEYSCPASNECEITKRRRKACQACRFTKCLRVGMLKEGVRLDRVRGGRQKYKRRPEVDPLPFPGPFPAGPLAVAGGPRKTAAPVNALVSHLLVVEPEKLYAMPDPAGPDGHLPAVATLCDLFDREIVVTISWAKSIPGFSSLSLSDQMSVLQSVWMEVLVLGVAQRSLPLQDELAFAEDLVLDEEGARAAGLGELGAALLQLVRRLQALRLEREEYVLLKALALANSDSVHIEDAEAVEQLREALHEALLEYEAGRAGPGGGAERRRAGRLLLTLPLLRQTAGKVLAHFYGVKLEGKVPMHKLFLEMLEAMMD
Signal transducer and activator of transcription 3 (Homo sapiens), sequence (P40763 whole entry, looked up): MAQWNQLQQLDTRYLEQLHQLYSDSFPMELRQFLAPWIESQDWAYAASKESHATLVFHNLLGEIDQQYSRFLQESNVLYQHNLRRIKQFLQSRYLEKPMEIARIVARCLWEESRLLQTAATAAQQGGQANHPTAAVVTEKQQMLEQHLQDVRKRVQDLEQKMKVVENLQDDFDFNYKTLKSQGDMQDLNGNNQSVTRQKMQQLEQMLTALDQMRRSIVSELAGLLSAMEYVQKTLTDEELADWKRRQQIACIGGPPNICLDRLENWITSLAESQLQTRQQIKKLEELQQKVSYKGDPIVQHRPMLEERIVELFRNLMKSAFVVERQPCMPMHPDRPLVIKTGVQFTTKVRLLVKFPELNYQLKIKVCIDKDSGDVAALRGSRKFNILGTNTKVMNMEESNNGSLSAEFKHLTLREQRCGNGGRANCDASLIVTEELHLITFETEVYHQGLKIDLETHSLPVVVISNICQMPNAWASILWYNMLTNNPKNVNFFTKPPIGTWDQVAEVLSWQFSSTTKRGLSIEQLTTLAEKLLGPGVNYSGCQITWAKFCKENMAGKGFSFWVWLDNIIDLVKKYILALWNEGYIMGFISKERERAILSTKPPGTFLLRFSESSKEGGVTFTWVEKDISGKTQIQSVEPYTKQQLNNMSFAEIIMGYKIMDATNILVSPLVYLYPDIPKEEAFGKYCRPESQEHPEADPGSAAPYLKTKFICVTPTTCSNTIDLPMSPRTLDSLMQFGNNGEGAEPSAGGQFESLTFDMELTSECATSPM
Transcription factor Sp1 (Homo sapiens), sequence (P08047 whole entry, looked up): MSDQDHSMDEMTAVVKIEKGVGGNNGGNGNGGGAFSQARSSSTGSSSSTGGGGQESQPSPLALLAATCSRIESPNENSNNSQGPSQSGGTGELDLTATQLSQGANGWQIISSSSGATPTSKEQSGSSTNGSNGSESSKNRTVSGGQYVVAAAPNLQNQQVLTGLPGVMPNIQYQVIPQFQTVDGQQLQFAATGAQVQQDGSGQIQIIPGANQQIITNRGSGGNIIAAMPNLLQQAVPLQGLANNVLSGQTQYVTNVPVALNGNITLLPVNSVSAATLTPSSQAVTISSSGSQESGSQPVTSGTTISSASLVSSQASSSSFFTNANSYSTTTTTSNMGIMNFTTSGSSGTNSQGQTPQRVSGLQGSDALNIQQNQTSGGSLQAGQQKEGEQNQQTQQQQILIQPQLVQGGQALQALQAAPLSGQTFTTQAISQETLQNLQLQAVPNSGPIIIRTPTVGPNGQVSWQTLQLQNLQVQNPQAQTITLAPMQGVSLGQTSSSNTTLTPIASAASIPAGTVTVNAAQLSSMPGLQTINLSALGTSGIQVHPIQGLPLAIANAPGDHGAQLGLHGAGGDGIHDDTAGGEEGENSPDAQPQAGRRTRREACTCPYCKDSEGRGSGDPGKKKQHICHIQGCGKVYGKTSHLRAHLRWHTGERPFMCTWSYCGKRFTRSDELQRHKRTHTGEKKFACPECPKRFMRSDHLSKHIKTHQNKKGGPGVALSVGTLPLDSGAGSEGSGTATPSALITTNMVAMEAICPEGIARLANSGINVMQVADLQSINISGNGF
Paired box protein Pax-6 (Homo sapiens), sequence (P26367 whole entry, looked up): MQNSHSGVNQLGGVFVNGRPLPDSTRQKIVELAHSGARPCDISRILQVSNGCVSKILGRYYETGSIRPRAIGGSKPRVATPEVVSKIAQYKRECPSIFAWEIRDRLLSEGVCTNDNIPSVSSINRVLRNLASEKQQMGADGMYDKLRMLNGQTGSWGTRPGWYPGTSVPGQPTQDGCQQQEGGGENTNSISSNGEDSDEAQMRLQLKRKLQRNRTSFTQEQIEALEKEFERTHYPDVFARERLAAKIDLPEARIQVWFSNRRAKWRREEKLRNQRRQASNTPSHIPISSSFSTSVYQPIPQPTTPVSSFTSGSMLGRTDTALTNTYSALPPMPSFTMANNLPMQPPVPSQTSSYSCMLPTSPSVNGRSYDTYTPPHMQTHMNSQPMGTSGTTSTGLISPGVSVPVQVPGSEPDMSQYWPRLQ

OCCNCCO
inactive: [1] | [2] | [3] | [4] | [5] | [6] | [7] | [8] | [9] | [10] | [11] | [12]

c1ccc(C(O[C@@H]2CCCN(CCc3ccc4c(c3)OCO4)C2)c2ccccc2)cc1
inactive: [14] | [15] | [16] | [2] | [4] | [6] | [7] | [8]
active: [13] 44.3 µM | [1] 0.514 µM | [3] 10.7 µM | [5] 55.3 µM | [17] 1.76 µM | [11] 20.9 µM

COc1cc(C(C)C)c2c(c1)S(=O)(=O)N(COc1cc(=O)n3cccc(OCCN4CCCCC4)c3n1)C2=O
inactive: [18] | [4] | [5] | [8] | [20]
active: [1] 3.27 µM | [15] 8.25 µM | [16] 4.26 µM | [2] 3.94 µM | [3] 3.78 µM | [6] 4.04 µM | [9] 5.67 µM | [19] 2.75 µM | [17] 2.75 µM | [11] 6.56 µM

O=C(O)[C@H](O)[C@@H](O)C(=O)O
inactive: [18] | [1] | [15] | [2] | [3] | [4] | [5] | [6] | [8] | [10] | [11] | [12]

CC1(C)C(=O)N(Cl)C(=O)N1Cl
inactive: [13] | [1] | [15] | [2] | [3] | [4] | [5] | [6] | [7] | [8] | [9] | [20]

CC[C@H](C)C(=O)O[C@H]1C[C@H](O)C=C2C=C[C@H](C)[C@H](CC[C@@H](O)C[C@@H](O)CC(=O)O)[C@H]21
active: [1] 48.1 µM
inactive: [13] | [14] | [15] | [16] | [2] | [3] | [4] | [5] | [6] | [8] | [9] | [12]

Cn1c(=O)c2[nH]cnc2n(C)c1=O
active: [6] 100 µM
inactive: [1] | [14] | [15] | [16] | [2] | [3] | [4] | [5] | [8] | [17] | [11] | [20]

CC(=O)c1ccccc1
inactive: [18] | [1] | [14] | [2] | [3] | [4] | [5] | [6] | [8] | [19] | [17] | [20] | [12]

OCc1ccccc1
inactive: [18] | [1] | [15] | [2] | [3] | [4] | [5] | [6] | [7] | [8] | [9] | [19] | [10] | [11] | [20] | [12]

CCOC(N)=O
inactive: [13] | [1] | [15] | [16] | [2] | [3] | [4] | [5] | [6] | [7] | [8] | [17] | [12]
